Measured values as given in PubChem BioAssay (NCATS).
Several values for one entry are separate records, joined by “and”; a condition that tells them apart may be missing. Identical values can stand only once. Records with an inconclusive call do not appear. Activity calls are given as the source filed them. Unless noted, the call rests on the fitted dose curve; in most records, active means well fitted curve in the direction sought with a large enough effect; inconclusive means small, poorly fitted or top-dose-only effect, or another doubt; inactive means no such curve, though single readings can be large; an effect the other way counts as inactive or inconclusive.

Assays:
[1] = Validation screen for small molecules that induce genotoxicity in human embryonic kidney (HEK293T) cells expressing luciferase-tagged ELG1 (AID 493106); further: 0% is about no effect
How it was run: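 Reporter-gene quantitative HTS in HEK293T cells carrying luciferase-tagged ELG1, whose level climbs under genotoxic stress. Compound exposure lasts 16 hr at 37 °C before luciferase detection.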

[2] = biological target: ATPase family AAA domain-containing protein 5 (Homo sapiens) (UniProt Q96QE3); assay: Validation screen for small molecules that inhibit ELG1-dependent DNA repair in human embryonic kidney (HEK293T) cells expressing luciferase-tagged ELG1 (AID 493107);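 further: cells co-treated with the DNA-damaging agent 5-fluorouridine alongside compound; series mostly up to about 46 µM; on the % scale 0 is the no-effect control and ±100 the full control effect; inhibitors lower the ELG1-luciferase luminescence signal; nearly all actives have a fitted effect of over 70% in size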
How it was run: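 Quantitative HTS in HEK293T cells carrying luciferase-tagged ELG1, stimulated with 5-fluorouridine alongside compound for 16 hr. Loss of luciferase signal marks inhibition of ELG1 response.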

[3] = biological target: Thyrotropin-releasing hormone receptor (Homo sapiens) (UniProt P34981); assay: qHTS for Small Molecule Agonists and Allosteric Enhancers of Human TRH Receptor: Validation Screen for Agonists (AID 493127;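 active means calcium activation more than 3 SD above the typical response in the agonist read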;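 further: intracellular calcium rise by fluo-8 fluorescence before TRH EC20 addition; 0% is about no effect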); conditions: TRH receptor agonist cell assay; at 2 µM; stronger effect = higher value
How it was run: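 Gq-coupled calcium mobilization in TRHR cells after compound addition, monitored kinetically with fluo-8 dye on an FDSS reader.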

[4] = Nrf2 qHTS screen for inhibitors: Validation (AID 493153; active means well fitted inhibition curve with a large enough effect in the main read-out, with a control signal flat, not every such curve was filed as active); conditions: Potency: luciferase luminescence; viability change: measured here: cytotoxicity max response
How it was run: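 Dose-response validation uses reporter A549 cells with firefly luciferase under an antioxidant response element. Compounds stay on cells 18-24 h at 37°C, and luminescence indicates Nrf2-driven transcription.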

[5] = qHTS for Inhibitors of Cell Surface uPA Generation: Validation Assay (AID 493164);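 further: RAW 264.7 macrophage cells exposed to compound for 18 h; 0% is about no effect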
How it was run: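 RAW 264.7, 4000 cells/well, o/n plating; cpd 7-pt 1:5 dilution 2.45 nM–38.3 uM final; 18 h, 37 C/5% CO2; ATP-Lite, 5 s luminescence exposure.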

[6] = biological target: Galactokinase (Homo sapiens) (UniProt P51570); assay: qHTS Validation Assay for Inhibitors of Human Galactokinase (GALK) (AID 493189); further: 0% is about no effect
How it was run: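 GALK (5 nM) with 35 uM ATP and 100 uM galactose in HEPES pH 8.0 with MgCl2, NaCl, DTT and BSA. Reaction ran 1 h at room temperature. Residual ATP read by Kinase-Glo Plus luminescence.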

[7] = Validation screen for small molecules that induce DNA re-replication in SW480 colon adenocarcinoma cells (AID 504364); further: 0% is about no effect
How it was run: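 Cells are treated 48 hr with test compound, stained 40 min with Hoechst at 37 C, and scanned for nuclear fluorescence; compounds inducing re-replication increase nuclei with elevated intensity.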

[8] = biological target: Phosphoglycerate kinase, glycosomal (Trypanosoma brucei brucei) (UniProt P07378); assay: qHTS Validation Assay to Find Inhibitors of Phosphoglycerate Kinase (AID 504547);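 further: control wells lack PGK and mark full inhibition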
How it was run: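 Substrate/PGK mix plus compound; reaction started with GAPDH (100nM final) to form 1,3-BPG; 60 min RT; Kinase-Glo Plus 10 min; luminescence. TEA 100mM pH 7.6, MgCl2 5mM, Tween-20 0.01%.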

[9] = biological target: phosphoglycerate mutase (Leishmania major) (UniProt Q4Q090); assay: qHTS Validation Assay to Find Inhibitors of Phosphoglycerate Mutase (AID 504548);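 further: end-point luminescence from Kinase-GloPlus after the PGAM reaction; series mostly up to about 58 µM; on the % scale 0 is the no-effect control and ±100 the full control effect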
How it was run: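 L. major PGAM (1.25nM final) was added to substrate buffer and pinned compound, incubated 45 minutes at room temperature, then Kinase-GloPlus added; luminescence read after 10 minutes. Buffer: 100 mM TEA pH 7.6, 5 mM MgCl2, 0.01% Tween-20.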

[10] = biological target: Ubiquitin carboxyl-terminal hydrolase 1 (Homo sapiens) (UniProt O94782); assay: Inhibitors of USP1/UAF1: Pilot qHTS (AID 504865);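 further: rhodamine fluorescence freed from ubiquitin-rhodamine substrate followed over time; top concentration of the series differs between compounds; on the % scale 0 is the no-effect control and ±100 the full control effect; nearly all actives have a fitted effect of over 35% in size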
How it was run: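 USP1/UAF1 complex at 1 nM preincubated 15 min at room temperature with compound, then Ub-Rho substrate added at 150 nM final. Fluorescence (480/540 nm) read kinetically in 50 mM HEPES pH 7.8, 0.5 mM EDTA, 1 mM TCEP, 0.1 mg/ml BSA, 0.01% Tween-20.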

[11] = qHTS for Inhibitors of ATXN expression: Validation (AID 588378); further: series mostly up to about 57 µM; on the % scale 0 is the no-effect control and ±100 the full control effect; nearly all actives have a fitted effect of over 75% in size
How it was run: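 HEK293 cells carrying ATXN2-firefly luciferase reporter, treated with compound 24 h at 37 °C. Viability read first by CellTiter-Fluor (405/525 nm), then reporter expression by Bright-Glo luminescence; controls were a known ATXN2 expression inhibitor and a luciferase inhibitor.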

[12] = biological target: Estrogen receptor (Homo sapiens) (UniProt P03372); assay: qHTS assay for small molecule agonists of estrogen receptor alpha signaling (AID 588514; calls by dose curve;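 further: 0% = vehicle only and 100% = reference agonist; nearly all actives have a fitted effect of over 70% in size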)
How it was run: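 Reporter-gene assay. […] controls beta-lactamase in HEK 293 GripTite cells; after 18 hrs with compound, CCF4 substrate is added for 2 hrs and fluorescence is read.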

[13] = biological target: Androgen receptor (Homo sapiens) (UniProt P10275); assay: qHTS assay for small molecule agonists of androgen receptor signaling (AID 588515; active means well fitted curve in the direction sought with a large enough effect in the signal ratio, with a control signal flat; the % refers to the signal ratio; further: on the % scale 0 is the no-effect control and ±100 the full control effect); conditions: AR-UAS-bla HEK293, beta-lactamase ratio, agonist 16 h; activation: stronger effect = higher value
How it was run: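 EC50 and efficacy came from Hill fits of titrations (up to 92 uM) normalized to 30 nM R1881 as 100% and DMSO as 0%. Compound exposure was 16 h at 37 C on AR-UAS-bla HEK293 cells, with a 405/460/530 nm CCF4 fluorescence read.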

[14] = biological target: Androgen receptor (Homo sapiens) (UniProt P10275); assay: qHTS assay for small molecule antagonists of androgen receptor signaling (AID 588516; active means well fitted curve in the direction sought with a large enough effect in the signal ratio, with a control signal flat, not every such curve was filed as active; the % refers to the signal ratio; further: on the % scale 0 is the no-effect control and ±100 the full control effect)
How it was run: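 AR-UAS-bla GripTite HEK 293 cells (2000/well) treated with compound titrations plus 10 nM R1881 for 16 h at 37C. Beta-lactamase read by CCF4 FRET (460/530 nm); IC50 from Hill fits, normalized to R1881 and DMSO control wells.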

[15] = biological target: Glucocorticoid receptor (Homo sapiens) (UniProt P04150); assay: qHTS assay for small molecule agonists of glucocorticoid receptor signaling (AID 588532; active means well fitted curve in the direction sought with a large enough effect in the signal ratio, with a control signal flat; the % refers to the signal ratio;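 further: 100% = dexamethasone at 0.1 µM and 0% = DMSO only wells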); conditions: HeLa MMTV-bla, beta-lactamase ratio, agonist, 18 h; stronger effect = higher value; percent of dexamethasone control, DMSO zero
How it was run: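 Titration series, up to 92 uM, applied to GRE-bla HeLa cells for 18 h at 37 C. Detection by CCF4 FRET substrate after 2 h at RT.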

[16] = biological target: ATP-dependent 6-phosphofructokinase (Trypanosoma brucei brucei) (UniProt O15648); assay: qHTS Assay to Find Inhibitors of T. brucei phosphofructokinase: hit validation (AID 492961);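 further: luminescence reports ADP formed as PFK phosphorylates fructose-6-phosphate with ATP; series mostly up to about 51 µM; on the % scale 0 is the no-effect control and ±100 the full control effect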
How it was run: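 Percent activity derived from corrected luminescence, normalized between 0x and 1x enzyme controls, then fitted to concentration-response curves. Conditions: 1.25 nM PFK, 0.1 mM ATP, 0.5 mM F6P, 45 min RT.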

[17] = qHTS for Inhibitors of ATXN expression: Validation of Cytotoxic Assay (AID 588349)
How it was run: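 HEK293, compound dose series, 72 hr / 37 degrees C; viability via CellTiter Glo (intracellular ATP).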

[18] = biological target: DNA dC->dU-editing enzyme APOBEC-3G (Homo sapiens) (UniProt Q9HC16); assay: qHTS for inhibitors of Vif-A3G interactions: Validation (AID 588379); further: 0% is about no effect
How it was run: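 HeLa cells stably expressing Vif and A3G-eYFP, 700 cells/well, incubated overnight at 37 deg C, then exposed to compound overnight at 37 deg C. Inhibition of Vif-mediated degradation read as increased yellow fluorescence (Ex 488/Em 500-530) by laser-scanning cytometry.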

[19] = biological target: Estrogen receptor (Homo sapiens) (UniProt P03372); assay: qHTS assay for small molecule antagonists of estrogen receptor alpha signaling (AID 588513; active means well fitted curve in the direction sought with a large enough effect in the signal ratio, with a control signal flat, not every such curve was filed as active; the % refers to the signal ratio; further: on the % scale 0 is the no-effect control and ±100 the full control effect)
How it was run: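 ER-alpha-UAS-bla GripTite HEK 293 cells in 2% charcoal/dextran-treated FBS medium; compounds titrated (1:2, duplicate), then stimulated with 0.5 nM 17-beta-estradiol for 18 h at 37C. CCF4 beta-lactamase fluorescence; Hill-fit IC50 and efficacy.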

Sequence of Phosphoglycerate kinase, glycosomal (Trypanosoma brucei brucei) (P07378 whole entry, looked up): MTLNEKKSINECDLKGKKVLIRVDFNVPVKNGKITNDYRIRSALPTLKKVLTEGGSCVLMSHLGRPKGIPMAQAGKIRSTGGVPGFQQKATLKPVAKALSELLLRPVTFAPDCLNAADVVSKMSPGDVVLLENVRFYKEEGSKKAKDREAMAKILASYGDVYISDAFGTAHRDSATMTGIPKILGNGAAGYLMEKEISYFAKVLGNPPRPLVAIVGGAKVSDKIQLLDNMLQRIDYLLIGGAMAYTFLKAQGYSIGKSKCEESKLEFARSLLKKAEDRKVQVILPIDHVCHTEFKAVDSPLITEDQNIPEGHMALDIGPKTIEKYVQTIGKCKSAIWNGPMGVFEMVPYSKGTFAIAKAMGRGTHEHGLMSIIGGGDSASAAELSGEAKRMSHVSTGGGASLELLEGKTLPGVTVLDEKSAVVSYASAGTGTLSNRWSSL
Sequence of Androgen receptor (Homo sapiens) (P10275 whole entry, looked up): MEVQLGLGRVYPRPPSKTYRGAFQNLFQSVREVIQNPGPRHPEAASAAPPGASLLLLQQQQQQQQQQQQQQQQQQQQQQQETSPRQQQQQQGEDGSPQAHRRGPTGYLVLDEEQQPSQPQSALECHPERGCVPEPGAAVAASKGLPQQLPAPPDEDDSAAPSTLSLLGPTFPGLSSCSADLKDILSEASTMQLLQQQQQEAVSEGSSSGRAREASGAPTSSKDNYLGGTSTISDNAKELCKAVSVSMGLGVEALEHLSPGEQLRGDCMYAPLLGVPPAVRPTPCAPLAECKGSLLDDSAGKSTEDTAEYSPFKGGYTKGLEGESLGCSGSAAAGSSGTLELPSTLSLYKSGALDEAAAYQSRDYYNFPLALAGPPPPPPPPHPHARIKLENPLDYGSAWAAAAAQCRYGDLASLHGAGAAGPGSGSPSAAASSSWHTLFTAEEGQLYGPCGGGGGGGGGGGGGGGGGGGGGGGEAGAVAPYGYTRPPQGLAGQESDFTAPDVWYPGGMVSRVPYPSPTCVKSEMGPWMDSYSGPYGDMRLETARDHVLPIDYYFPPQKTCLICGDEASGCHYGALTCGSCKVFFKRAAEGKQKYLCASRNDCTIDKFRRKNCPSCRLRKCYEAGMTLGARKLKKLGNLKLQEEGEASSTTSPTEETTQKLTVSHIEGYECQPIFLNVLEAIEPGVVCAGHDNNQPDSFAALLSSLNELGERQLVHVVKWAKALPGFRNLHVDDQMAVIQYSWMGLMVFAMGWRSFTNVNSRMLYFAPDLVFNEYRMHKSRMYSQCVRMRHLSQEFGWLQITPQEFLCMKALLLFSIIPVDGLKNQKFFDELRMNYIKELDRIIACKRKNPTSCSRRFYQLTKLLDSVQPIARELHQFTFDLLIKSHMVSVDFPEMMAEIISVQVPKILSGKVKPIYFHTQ
Sequence of Galactokinase (Homo sapiens) (P51570 whole entry, looked up): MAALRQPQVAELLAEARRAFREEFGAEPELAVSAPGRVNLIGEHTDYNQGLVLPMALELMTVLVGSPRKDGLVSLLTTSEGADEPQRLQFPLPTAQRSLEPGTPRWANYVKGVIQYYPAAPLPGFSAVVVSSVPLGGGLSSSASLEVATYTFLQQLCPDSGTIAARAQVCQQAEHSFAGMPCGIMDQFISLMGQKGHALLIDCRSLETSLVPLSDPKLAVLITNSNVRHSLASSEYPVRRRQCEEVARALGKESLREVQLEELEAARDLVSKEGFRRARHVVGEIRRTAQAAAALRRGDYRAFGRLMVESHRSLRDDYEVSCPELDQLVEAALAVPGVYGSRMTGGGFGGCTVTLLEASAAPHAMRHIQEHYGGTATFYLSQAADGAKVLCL
Sequence of Thyrotropin-releasing hormone receptor (Homo sapiens) (P34981 whole entry, looked up): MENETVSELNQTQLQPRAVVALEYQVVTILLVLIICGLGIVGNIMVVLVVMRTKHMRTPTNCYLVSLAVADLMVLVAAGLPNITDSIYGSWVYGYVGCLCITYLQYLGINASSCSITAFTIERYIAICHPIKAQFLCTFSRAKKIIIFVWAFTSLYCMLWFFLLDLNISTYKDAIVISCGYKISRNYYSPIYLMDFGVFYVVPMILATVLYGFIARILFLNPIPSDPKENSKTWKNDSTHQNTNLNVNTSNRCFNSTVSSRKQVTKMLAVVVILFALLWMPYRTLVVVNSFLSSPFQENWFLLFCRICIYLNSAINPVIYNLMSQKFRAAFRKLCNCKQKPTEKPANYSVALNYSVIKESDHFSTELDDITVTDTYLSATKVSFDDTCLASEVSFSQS
Sequence of Estrogen receptor (Homo sapiens) (P03372 whole entry, looked up): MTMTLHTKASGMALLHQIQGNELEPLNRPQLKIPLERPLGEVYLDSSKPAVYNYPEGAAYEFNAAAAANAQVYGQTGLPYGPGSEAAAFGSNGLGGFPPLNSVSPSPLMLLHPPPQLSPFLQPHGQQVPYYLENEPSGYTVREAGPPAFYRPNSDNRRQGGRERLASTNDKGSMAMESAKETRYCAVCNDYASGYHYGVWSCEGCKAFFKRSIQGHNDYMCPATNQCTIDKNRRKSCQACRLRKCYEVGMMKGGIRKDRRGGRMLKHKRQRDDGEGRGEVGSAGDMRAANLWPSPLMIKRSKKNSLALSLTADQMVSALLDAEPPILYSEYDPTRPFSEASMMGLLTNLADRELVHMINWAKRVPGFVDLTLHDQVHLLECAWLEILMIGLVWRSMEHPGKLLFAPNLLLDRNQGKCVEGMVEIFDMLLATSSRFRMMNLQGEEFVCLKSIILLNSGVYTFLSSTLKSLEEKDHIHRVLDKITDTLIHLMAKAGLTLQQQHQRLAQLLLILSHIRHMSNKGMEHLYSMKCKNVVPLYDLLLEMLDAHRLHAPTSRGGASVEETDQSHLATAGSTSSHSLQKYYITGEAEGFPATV
Sequence of ATPase family AAA domain-containing protein 5 (Homo sapiens) (Q96QE3 whole entry, looked up, the tested form may be a part): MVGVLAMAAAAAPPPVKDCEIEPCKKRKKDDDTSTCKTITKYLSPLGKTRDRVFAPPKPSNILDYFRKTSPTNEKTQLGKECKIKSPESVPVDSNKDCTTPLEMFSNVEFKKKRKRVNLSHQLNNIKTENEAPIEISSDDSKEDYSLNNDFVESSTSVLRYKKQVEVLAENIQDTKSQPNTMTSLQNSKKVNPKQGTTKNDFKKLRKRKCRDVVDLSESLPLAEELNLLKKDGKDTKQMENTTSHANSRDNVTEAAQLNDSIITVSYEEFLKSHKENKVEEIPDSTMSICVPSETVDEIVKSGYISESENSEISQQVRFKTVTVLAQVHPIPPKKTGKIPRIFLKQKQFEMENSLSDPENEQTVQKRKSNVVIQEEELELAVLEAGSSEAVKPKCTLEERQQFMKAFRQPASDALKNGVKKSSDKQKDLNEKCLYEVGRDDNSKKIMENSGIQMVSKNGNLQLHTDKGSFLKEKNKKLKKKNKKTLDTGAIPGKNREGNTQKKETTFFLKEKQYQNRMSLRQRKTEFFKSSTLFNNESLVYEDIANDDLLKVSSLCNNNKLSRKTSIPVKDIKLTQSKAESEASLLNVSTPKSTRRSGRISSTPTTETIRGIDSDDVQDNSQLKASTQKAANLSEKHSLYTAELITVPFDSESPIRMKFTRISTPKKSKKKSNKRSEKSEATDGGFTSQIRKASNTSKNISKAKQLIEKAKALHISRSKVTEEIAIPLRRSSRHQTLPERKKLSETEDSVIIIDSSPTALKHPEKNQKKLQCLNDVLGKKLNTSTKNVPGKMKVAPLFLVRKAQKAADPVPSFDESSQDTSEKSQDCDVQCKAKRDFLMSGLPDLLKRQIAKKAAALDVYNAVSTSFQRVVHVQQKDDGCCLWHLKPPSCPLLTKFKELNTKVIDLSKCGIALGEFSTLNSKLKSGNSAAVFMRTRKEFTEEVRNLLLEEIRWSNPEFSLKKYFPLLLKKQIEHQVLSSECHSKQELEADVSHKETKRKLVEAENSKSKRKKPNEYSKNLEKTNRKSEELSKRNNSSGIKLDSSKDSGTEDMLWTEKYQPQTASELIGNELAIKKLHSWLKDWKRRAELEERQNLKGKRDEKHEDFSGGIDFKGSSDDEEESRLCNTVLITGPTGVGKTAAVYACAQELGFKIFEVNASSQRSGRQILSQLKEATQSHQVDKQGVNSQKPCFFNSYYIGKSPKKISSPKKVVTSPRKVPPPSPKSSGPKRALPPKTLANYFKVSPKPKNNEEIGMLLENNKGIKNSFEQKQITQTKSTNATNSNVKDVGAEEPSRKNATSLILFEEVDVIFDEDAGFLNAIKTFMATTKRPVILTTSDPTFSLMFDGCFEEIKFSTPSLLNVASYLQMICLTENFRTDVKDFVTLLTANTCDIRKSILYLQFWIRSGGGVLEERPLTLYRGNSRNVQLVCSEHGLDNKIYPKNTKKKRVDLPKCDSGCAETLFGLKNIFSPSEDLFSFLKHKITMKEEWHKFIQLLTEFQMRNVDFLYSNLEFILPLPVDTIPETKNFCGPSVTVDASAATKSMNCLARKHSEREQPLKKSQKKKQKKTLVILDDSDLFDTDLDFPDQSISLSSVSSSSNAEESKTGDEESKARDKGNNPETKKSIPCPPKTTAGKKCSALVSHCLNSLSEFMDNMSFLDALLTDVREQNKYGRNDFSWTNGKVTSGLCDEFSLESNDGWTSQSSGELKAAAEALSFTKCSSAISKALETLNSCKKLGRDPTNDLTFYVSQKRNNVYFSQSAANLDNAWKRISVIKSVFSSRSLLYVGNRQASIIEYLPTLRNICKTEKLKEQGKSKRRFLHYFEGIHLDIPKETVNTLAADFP
Sequence of ATP-dependent 6-phosphofructokinase (Trypanosoma brucei brucei) (O15648 whole entry, looked up): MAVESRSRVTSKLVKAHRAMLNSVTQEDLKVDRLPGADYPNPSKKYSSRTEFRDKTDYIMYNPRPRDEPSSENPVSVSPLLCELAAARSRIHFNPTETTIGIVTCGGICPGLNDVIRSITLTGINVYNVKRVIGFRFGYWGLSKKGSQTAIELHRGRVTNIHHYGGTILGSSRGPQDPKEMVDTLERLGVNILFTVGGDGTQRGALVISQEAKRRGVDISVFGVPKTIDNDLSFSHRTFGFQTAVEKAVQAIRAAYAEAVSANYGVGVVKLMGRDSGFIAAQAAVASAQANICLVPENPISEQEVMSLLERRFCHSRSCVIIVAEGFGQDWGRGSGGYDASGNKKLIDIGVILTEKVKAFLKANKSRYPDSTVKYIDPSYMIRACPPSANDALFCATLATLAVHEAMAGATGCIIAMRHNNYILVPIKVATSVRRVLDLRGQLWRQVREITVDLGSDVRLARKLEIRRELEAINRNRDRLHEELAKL

O=NN(CCCl)C(=O)NCCCl
inactive: Potency [1] | Potency [2] | activation [3] 0.438% | Potency [4] | outcome [5] | outcome [6] | outcome [7] | outcome [8] | outcome [9] | Potency [10] | outcome [11] | outcome [12] | activation [13] 15.8% | outcome [14] | activation [15] 14.4%
-0.612%: viability change [4]

Cc1cn[nH]c1
inactive: outcome [16] | Potency [1] | Potency [2] | Potency [4] | outcome [5] | outcome [6] | outcome [7] | outcome [9] | Potency [10] | Potency [17] | outcome [11]
9.47%: viability change [4]

Cc1[nH]c(=O)c(C#N)cc1-c1ccncc1
inactive: outcome [16] | Potency [1] | Potency [2] | activation [3] 0.562% | Potency [4] | outcome [5] | outcome [6] | outcome [7] | outcome [9] | Potency [10] | outcome [11] | outcome [18]
-4.04%: viability change [4]

CCCC(CCC)C(=O)O
2.98%: viability change [4]
inactive: outcome [16] | Potency [1] | activation [3] 0.688% | Potency [4] | outcome [5] | outcome [6] | outcome [7] | outcome [8] | outcome [9] | Potency [10] | outcome [11] | Potency [19] | outcome [12] | activation [15] 0.686% and -7.28% and -7.7%

Cc1c(C)c2c(c(C)c1O)CCC(C)(COc1ccc(CC3SC(=O)NC3=O)cc1)O2 (stereo not given)
inactive: outcome [16]

CC(C[N+](C)(C)C)OC(N)=O (stereo not given)
inactive: outcome [16] | Potency [1] | Potency [2] | activation [3] 0.562% | Potency [4] | outcome [5] | outcome [6] | outcome [7] | outcome [8] | outcome [9] | Potency [10] | outcome [11]
-0.659%: viability change [4]

CC(=O)Oc1ccccc1C(=O)O
-7.95%: viability change [4]
inactive: outcome [16] | Potency [1] | Potency [2] | Potency [4] | outcome [5] | outcome [6] | outcome [7] | outcome [9] | Potency [10] | outcome [11] | Potency [19] | outcome [12] | activation [13] -3.22% and 7.95% | outcome [14] | activation [15] 0.393% and 3.49%

CC(C)(C)NCC(O)c1ccc(O)c(CO)c1 (stereo not given)
-3.99% and 2.04%: viability change [4]
inactive: Potency [1] | Potency [2] | activation [3] 0.188% and 0.75% | Potency [4] | outcome [5] | outcome [6] | outcome [7] | outcome [9] | Potency [10] | Potency [17] | outcome [11]

NNCCc1ccccc1
2.04%: viability change [4]
inactive: outcome [16] | activation [3] 1.5% | Potency [4] | outcome [5] | outcome [6] | outcome [7] | outcome [9] | Potency [10] | outcome [11]

CCCCNc1cc(C(=O)O)cc(S(N)(=O)=O)c1Oc1ccccc1
10.1%: viability change [4]
inactive: outcome [16] | Potency [1] | activation [3] 1.31% | Potency [4] | outcome [5] | outcome [6] | outcome [7] | outcome [9] | Potency [10] | outcome [11]

Cc1ccccc1C(OCCN(C)C)c1ccccc1 (stereo not given)
inactive: outcome [16] | Potency [1] | Potency [2] | activation [3] 0.625% | Potency [4] | outcome [5] | outcome [6] | outcome [7] | outcome [9] | Potency [10] | outcome [11] | Potency [19] | activation [15] 2.67%
7.3%: viability change [4]

Nc1nc2c(ncn2COCCO)c(=O)[nH]1
inactive: outcome [16] | Potency [1] | Potency [2] | Potency [4] | outcome [5] | outcome [6] | outcome [7] | outcome [9] | Potency [10] | Potency [17] | outcome [11]
-1.37%: viability change [4]
